Experimental data from PubChem BioAssay.
Several values for one entry are separate records, joined by “and”; a condition that tells them apart may be missing. Identical values can stand only once. For some of these results: Potency and affinity values are given separately. Activity calls are given as the source filed them.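 The calls were made as follows, unless noted: active = thallium flux through the channel raised or lowered by more than 3 SD from vehicle-only wells, actives on both sides; inactive = the rest.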

Key:
[1] = liver-stage malaria parasite growth inhibition, primary screen, cell-based, HepG2, luciferase luminescence, HepG2 viability (AID 624349; in the data active = parasite load remaining mostly below about 12%, no sharp cut-off; inactive = mostly above about 10%;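 also: 100% = mean of DMSO negative control wells on the same plate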); settings: P. berghei liver stage in HepG2, luciferase luminescence, concentration not given here; parasite load remaining: stronger effect = lower value; viability: measured here: HepG2 viability without parasites
[2] = Cy5 fluorescence interference with SSB-bound oligo, artefact control for HCV NS3 helicase inhibitor project, biochemical, NIH Clinical Collection, E. coli SSB (AID 743268; call rule not given here)
[3] = modulation of C. elegans fzo-1 (AID 1259413; call rule not given here;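 also: fzo-1 mutant C. elegans worms in liquid wells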); settings: C. elegans fzo-1 modulator screen, mean read-out; stronger effect = higher value
F380Y/beta1 = experiment: modulators of BK channel variants, profiling panel, selectivity assay, cell-based, U2OS BacMam, thallium flux, beta subunits (AID 1259406); settings: at 30 µM;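 also: initial slope of Thallos dye fluorescence rise after thallium is added; log ratio against the mean of 0.3% DMSO vehicle wells on the same plate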
F380Y/beta4 = experiment: as above; settings: at 30 µM
R275C = experiment: as above; settings: at 30 µM
R275C/beta1 = experiment: as above; settings: at 30 µM
R275C/beta2Delta = experiment: as above; settings: at 30 µM
R275C/beta4 = experiment: as above; settings: at 30 µM
R275C/Slo1WT/beta2 = experiment: as above; settings: at 30 µM
[4] = viability rescue of complex I mutant cybrids, primary screen, cell-based, galactose medium, ATP luminescence (AID 1645843;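 active = z-score of at least 1.8 in each of two replicates, scored against plate mean and spread of sample wells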;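 also: positive z means more ATP and so rescue of galactose-driven cybrid death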); settings: complex I mutant cybrid cells, 72 h, stronger effect = higher value
[5] = hESC survival regulators, cell-based (AID 493140; call rule not given here;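 also: cells exposed to compounds for four days before counting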); settings: human embryonic stem cell survival screen; stronger effect = higher value
[6] = test system: Hepatitis C virus NS3 helicase; experiment: HCV NS3 helicase inhibitors, primary screen, biochemical, fluorescence polarization, LOPAC1280 library (AID 687035; in the data active = inhibition above about 37%); settings: Purified HCV NS3 helicase, Cy5-dT15 ssDNA binding fluorescence polarization; stronger effect = higher value; concentration not given here
[7] = polyglutamine-triggered caspase-3 activation inhibitors, cell-based (AID 1583); settings: polyglutamine-induced caspase-3 activation, cell assay; stronger effect = higher value;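 tested at 10 µM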
[8] = suppressors of polyQ aggregation in yeast, 75Q-TubU reporter (AID 1593); settings: Yeast 75Q polyglutamine aggregation reporter
[9] = rescue of polyQ-huntingtin neuronal dysfunction in worms, whole organism, C. elegans mechanosensory neurons, N-terminal huntingtin (AID 1599); settings: touch response, stronger effect = higher value
[10] = inhibitors of mitochondrial cytochrome c release, biochemical, purified mitochondria (AID 1603); settings: stronger effect = lower value;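 also: mouse liver mitochondria challenged with calcium chloride; signal normalized to the plate average as 100%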
[11] = inhibitors of polyQ protein aggregation (AID 1604); settings: polyglutamine-induced protein aggregation inhibition assay; stronger effect = higher value; tested at 2.5 µM
[12] = enhancers of glutamate uptake in motor neurons, MN-1 cell line (AID 1612); settings: MN-1 motor neuron cells, stronger effect = higher value;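 also: tested at 1 µM final; 0% = mean of DMSO vehicle wells on each plate; positive means more glutamate uptake than control and negative means less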
[13] = suppressors of polyglutamine aggregation in yeast, 75Q-TubH (AID 1616); settings: S. cerevisiae 75Q-TubH polyglutamine aggregation suppression; stronger effect = higher value

## OCCN1C[C@H](O)[C@@H](O)[C@H](O)[C@H]1CO
[1]
  parasite load remaining: 103% (inactive)
  viability: 80%
[2]
  fluorescence ratio: 1.05 (inactive)
[3]
  mean signal: 232 (inactive)
F380Y/beta1
  log fold change Tl+ flux: -0.0621 (inactive)
F380Y/beta4
  log fold change Tl+ flux: -0.0159 (inactive)
R275C
  log fold change Tl+ flux: -0.0048 (inactive)
R275C/beta1
  log fold change Tl+ flux: -0.0736 (inactive)
R275C/beta2Delta
  log fold change Tl+ flux: -0.00824 (inactive)
R275C/beta4
  log fold change Tl+ flux: -0.031 (inactive)
R275C/Slo1WT/beta2
  log fold change Tl+ flux: -0.0316 (inactive)

## O[C@@H](c1cc(C(F)(F)F)nc2c(C(F)(F)F)cccc12)[C@H]1CCCCN1
[1]
  parasite load remaining: -2.37% (inactive)
  viability: 0.505%
[2]
  fluorescence ratio: 1.04 (inactive)
[3]
  mean signal: 213 (inactive)
[4]
  z-score: -1.5 (inactive)
F380Y/beta1
  log fold change Tl+ flux: 0.529 (active)
F380Y/beta4
  log fold change Tl+ flux: 0.648 (active)
R275C
  log fold change Tl+ flux: 0.256 (active)
R275C/beta1
  log fold change Tl+ flux: 0.641 (active)
R275C/beta2Delta
  log fold change Tl+ flux: 0.366 (active)
R275C/beta4
  log fold change Tl+ flux: 0.803 (active)
R275C/Slo1WT/beta2
  log fold change Tl+ flux: 0.107 (inactive)

## C[C@]12CCC(=O)C=C1CC[C@@H]1[C@@H]2[C@@H](O)C[C@@]2(C)[C@H]1CC[C@]2(O)C(=O)CO
[5]
  survival: 5.5 (inactive)
[6]
  inhibition: -3% (inactive)
[2]
  fluorescence ratio: 0.95 (inactive)
[3]
  mean signal: 278 (inactive)
[4]
  z-score: 0.565 (inactive) and 0.385 (inactive) and -0.22 (inactive)
F380Y/beta1
  log fold change Tl+ flux: 0.0243 (inactive)
F380Y/beta4
  log fold change Tl+ flux: 0.00205 (inactive)
R275C
  log fold change Tl+ flux: -0.0265 (inactive)
R275C/beta1
  log fold change Tl+ flux: -0.0128 (inactive)
R275C/beta2Delta
  log fold change Tl+ flux: 0.0134 (inactive)
R275C/beta4
  log fold change Tl+ flux: -0.0399 (inactive)
R275C/Slo1WT/beta2
  log fold change Tl+ flux: 0.0266 (inactive)

## c1ccc(-c2ccc(C(c3ccccc3)n3ccnc3)cc2)cc1 (stereo not drawn)
[2]
  fluorescence ratio: 1.01 (inactive)
[3]
  mean signal: 204 (inactive)
[4]
  z-score: -1.87 (inactive) and -2.02 (inactive)
F380Y/beta1
  log fold change Tl+ flux: 0.00744 (inactive)
F380Y/beta4
  log fold change Tl+ flux: 0.00227 (inactive)
R275C
  log fold change Tl+ flux: -0.0477 (inactive)
R275C/beta1
  log fold change Tl+ flux: 0.164 (active)
R275C/beta2Delta
  log fold change Tl+ flux: -0.336 (active)
R275C/beta4
  log fold change Tl+ flux: -0.0228 (inactive)
R275C/Slo1WT/beta2
  log fold change Tl+ flux: -0.0124 (inactive)

## Cc1ccc(O)c([C@H](CCN(C(C)C)C(C)C)c2ccccc2)c1
[1]
  parasite load remaining: 63.7% (inactive)
  viability: 67.2%
[2]
  fluorescence ratio: 1 (inactive)
[3]
  mean signal: 219 (inactive)
F380Y/beta1
  log fold change Tl+ flux: 0.0975 (active)
F380Y/beta4
  log fold change Tl+ flux: 0.136 (active)
R275C
  log fold change Tl+ flux: -0.0487 (inactive)
R275C/beta1
  log fold change Tl+ flux: 0.03 (inactive)
R275C/beta2Delta
  log fold change Tl+ flux: 0.0798 (inactive)
R275C/beta4
  log fold change Tl+ flux: 0.0668 (inactive)
R275C/Slo1WT/beta2
  log fold change Tl+ flux: 0.0213 (inactive)

## C[C@@H]1O[C@@H](OC[C@H]2O[C@@H](Oc3c(-c4ccc(O)c(O)c4)oc4cc(O)cc(O)c4c3=O)[C@H](O)[C@@H](O)[C@@H]2O)[C@H](O)[C@H](O)[C@H]1O
[7]
  inhibition: 3.3%
[8]
  score: 1.12
[9]
  rescue above control: 13.8
[10]
  cytochrome c release ratio: 1.08
[11]
  inhibition of aggregation: 48.6%
[12]
  glutamate uptake change: 32.8%
[13]
  aggregation suppression score: 0.985
[1]
  parasite load remaining: 117% (inactive)
  viability: 84.5%
[2]
  fluorescence ratio: 0.95 (inactive)
[3]
  mean signal: 242 (inactive)
F380Y/beta1
  log fold change Tl+ flux: 0.04 (inactive)
F380Y/beta4
  log fold change Tl+ flux: -0.0248 (inactive)
R275C
  log fold change Tl+ flux: 0.0426 (inactive)
R275C/beta1
  log fold change Tl+ flux: -0.0081 (inactive)
R275C/beta2Delta
  log fold change Tl+ flux: 0.00535 (inactive)
R275C/beta4
  log fold change Tl+ flux: -0.00112 (inactive)
R275C/Slo1WT/beta2
  log fold change Tl+ flux: 0.0255 (inactive)

## COc1ccc([C@@H]2Sc3ccccc3N(CCN(C)C)C(=O)[C@@H]2OC(C)=O)cc1
[5]
  survival: 19.4 (inactive)
[6]
  inhibition: -1% (inactive)
[2]
  fluorescence ratio: 0.95 (inactive)
[3]
  mean signal: 243 (inactive)
F380Y/beta1
  log fold change Tl+ flux: 0.0592 (inactive)
F380Y/beta4
  log fold change Tl+ flux: 0.0311 (inactive)
R275C
  log fold change Tl+ flux: -0.0404 (inactive)
R275C/beta1
  log fold change Tl+ flux: 0.0836 (inactive)
R275C/beta2Delta
  log fold change Tl+ flux: 0.0243 (inactive)
R275C/beta4
  log fold change Tl+ flux: 0.104 (inactive)
R275C/Slo1WT/beta2
  log fold change Tl+ flux: 0.0487 (inactive)

## Cn1c(=O)c2[nH]cnc2n(C)c1=O
[7]
  inhibition: 9.69%
[8]
  score: 1.11
[9]
  rescue above control: 1.91
[10]
  cytochrome c release ratio: 0.95
[11]
  inhibition of aggregation: 68.2%
[12]
  glutamate uptake change: -19.2%
[13]
  aggregation suppression score: 0.779
[5]
  survival: 4.08 (inactive) and 2.17 (inactive)
[6]
  inhibition: -2% (inactive)
[3]
  mean signal: 256 (inactive)
[4]
  z-score: 0.425 (inactive) and 0.475 (inactive) and 0.2 (inactive)
F380Y/beta1
  log fold change Tl+ flux: 0.00494 (inactive)
F380Y/beta4
  log fold change Tl+ flux: -0.00644 (inactive)
R275C
  log fold change Tl+ flux: 0.000907 (inactive)
R275C/beta1
  log fold change Tl+ flux: 0.0503 (inactive)
R275C/beta2Delta
  log fold change Tl+ flux: -0.00245 (inactive)
R275C/beta4
  log fold change Tl+ flux: 0.0294 (inactive)
R275C/Slo1WT/beta2
  log fold change Tl+ flux: 0.0554 (inactive)

## Cc1cccc(Nc2ccncc2S(=O)(=O)NC(=O)NC(C)C)c1
[5]
  survival: 8.33 (inactive)
[1]
  parasite load remaining: 136% (inactive) and 72.2% (inactive) and 143% (inactive)
  viability: 83% and 88.5% and 82%
[2]
  fluorescence ratio: 1.01 (inactive)
[3]
  mean signal: 241 (inactive)
[4]
  z-score: 1.21 (inactive)
F380Y/beta1
  log fold change Tl+ flux: 0.0627 (inactive)
F380Y/beta4
  log fold change Tl+ flux: -0.0278 (inactive)
R275C
  log fold change Tl+ flux: -0.147 (active)
R275C/beta1
  log fold change Tl+ flux: 0.0246 (inactive)
R275C/beta2Delta
  log fold change Tl+ flux: 0.0124 (inactive)
R275C/beta4
  log fold change Tl+ flux: 0.029 (inactive)
R275C/Slo1WT/beta2
  log fold change Tl+ flux: 0.0277 (inactive)

## CC(=O)OCC[N+](C)(C)C
[7]
  inhibition: 26.2%
[8]
  score: 1.05
[9]
  rescue above control: 5.33
[10]
  cytochrome c release ratio: 1.31
[11]
  inhibition of aggregation: 74.9%
[12]
  glutamate uptake change: -18.6%
[13]
  aggregation suppression score: 1.22
[2]
  fluorescence ratio: 1.03 (inactive)
[3]
  mean signal: 251 (inactive)
[4]
  z-score: 1.64 (inactive) and 0.235 (inactive)
F380Y/beta1
  log fold change Tl+ flux: 0.000642 (inactive)
F380Y/beta4
  log fold change Tl+ flux: -0.0182 (inactive)
R275C
  log fold change Tl+ flux: -0.00869 (inactive)
R275C/beta1
  log fold change Tl+ flux: -0.00581 (inactive)
R275C/beta2Delta
  log fold change Tl+ flux: -0.00325 (inactive)
R275C/beta4
  log fold change Tl+ flux: 0.0607 (inactive)
R275C/Slo1WT/beta2
  log fold change Tl+ flux: 0.0039 (inactive)
